Results: PubChem BioAssay AID1159580 (chemical genetic matrix, 2015)
In all, about 5,500 compounds went through this assay and about 2,000 (36%) were called active. Roughly 18% stayed inconclusive and do not appear here. No stated cut-off is given here; in the data, active means normalized growth mostly below about 0.91 (no sharp cut-off); inconclusive means no clear call, values can overlap the other calls; inactive means mostly above about 0.92. Some of the results follow.

Experiment: chemical genetic growth profiling, strain panel (AID 1159580);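 further: tested at 20 µM; growth read once vehicle control cultures reached saturation at 30 °C; 1 = growth at the plate median or of vehicle wells; lower values mean less growth of the strain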
Settings: S. cerevisiae deletion strains, growth OD

Measured: normalized growth

CC(=O)OC1CC23CC24CCC(OC2OCC(O)C(O)C2O)C(C)(C)C4CCC3C2(C)CC3OC4(CC(C)C3C12C)OC(O)C1(C)OC41 (centres undefined)
inactive: locus YAL021C, strain ccr4, hits give low values 0.995 | locus YAL026C, strain drs2, hits give low values 1.01 | locus YAL030W, strain snc1, hits give low values 1 | locus YBL061C, strain skt5, hits give low values 1.01 | locus YBR009C, strain hhf1, hits give low values 0.988 | locus YBR023C, strain chs3, hits give low values 1 | locus YBR171W, strain sec66, hits give low values 1.02 | locus YBR231C, strain swc5, hits give low values 1.03 | locus YBR279W, strain paf1, hits give low values 1 | locus YCL011C, strain gbp2, hits give low values 1.01 | locus YCL016C, strain dcc1, hits give low values 0.998 | locus YCL069W, strain vba3, hits give low values 1.01 | locus YCR088W, strain abp1, hits give low values 1.01 | locus YDL005C, strain med2, hits give low values 1.02 | locus YDL040C, strain nat1, hits give low values 1 | locus YDR001C, strain nth1, hits give low values 1 | locus YDR069C, strain doa4, hits give low values 1.01 | locus YDR137W, strain rgp1, hits give low values 0.99 | locus YDR159W, strain sac3, hits give low values 1.04 | locus YDR195W, strain ref2 1 | locus YDR297W, strain sur2, hits give low values 1.01 | locus YDR334W, strain swr1, hits give low values 1.01 | locus YDR335W, strain msn5, hits give low values 1.01 | locus YDR392W, strain spt3, hits give low values 0.936 | locus YEL003W, strain gim4, hits give low values 1.01 | locus YEL037C, strain rad23, hits give low values 1 | locus YEL061C, strain CIN8 (second series), hits give low values 1.01 | locus YER015W, strain faa2, hits give low values 1.02 | locus YER016W, strain bim1, hits give low values 1.01 | locus YER111C, strain swi4, hits give low values 0.999 | locus YER155C, strain BEM2 (second series), hits give low values 1.07 | locus YFR010W, strain ubp6, hits give low values 1.03 | locus YGL167C, strain pmr1, hits give low values 0.996 | locus YGL173C, strain kem1, hits give low values 1.01 | locus YGL227W, strain vid30, hits give low values 1.01 | locus YGL240W, strain doc1, hits give low values 1.04 | locus YGL253W, strain hxk2, hits give low values 1 | locus YHR013C, strain ard1, hits give low values 0.998 | locus YHR027C, strain rpn1, hits give low values 1 | locus YHR142W, strain chs7, hits give low values 0.978 | locus YJL092W, strain hpr5, hits give low values 1.02 | locus YJL095W, strain BCK1 (second series), hits give low values 1.01 | locus YJL115W, strain asf1, hits give low values 1.01 | locus YJL129C, strain trk1, hits give low values 1 | locus YJL154C, strain vps35, hits give low values 1.01 | locus YJL164C, strain tpk1, hits give low values 0.972 | locus YJL166W, strain qcr8, hits give low values 1.01 | locus YJL187C, strain SWE1, hits give low values 0.996 | locus YKL160W, strain elf1, hits give low values 0.998 | locus YKR026C, strain gcn3, hits give low values 1.01 | locus YKR091W, strain srl3, hits give low values 1 | locus YLL001W, strain dnm1, hits give low values 1.01 | locus YLL026W, hits give low values 1.02 | locus YLL041C, strain sdh2, hits give low values 0.997 | locus YLR027C, strain aat2, hits give low values 0.997 | locus YLR221C, strain rsa3, hits give low values 1.04 | locus YLR258W, strain gsy2, hits give low values 1 | locus YLR262C, strain YPT6 (second series), hits give low values 1.02 | locus YLR320W, strain mms22, hits give low values 1.04 | locus YLR342W, strain FKS1, hits give low values 1 | locus YLR357W, strain rsc2, hits give low values 1.05 | locus YLR370C, strain arc18, hits give low values 1.01 | locus YLR384C, strain iki3, hits give low values 0.998 | locus YML120C, strain ndi1, hits give low values 0.98 | locus YMR058W, strain fet3, hits give low values 1.03 | locus YMR125W, strain sto1, hits give low values 0.985 | locus YMR129W, hits give low values 1 | locus YMR205C, strain PFK2, hits give low values 0.994 | locus YMR231W, strain pep5, hits give low values 1.01 | locus YNL071W, strain lat1, hits give low values 0.999 | locus YNL209W, strain ssb2, hits give low values 0.987 | locus YNL248C, strain rpa49, hits give low values 1.07 | locus YNL322C, strain KRE1 (second series), hits give low values 1.01 | locus YNR049C, strain mso1, hits give low values 1.02 | locus YOR001W, strain rrp6, hits give low values 1.04 | locus YOR070C, strain gyp1, hits give low values 1.02 | locus YOR080W, strain dia2, hits give low values 1 | locus YOR083W, strain WHI5, hits give low values 0.993 | locus YOR106W, strain vam3, hits give low values 0.975 | locus YOR265W, strain rbl2, hits give low values 1 | locus YOR270C, strain vph1, hits give low values 0.906 | locus YOR290C, strain snf2, hits give low values 0.959 | locus YPL051W, strain arl3, hits give low values 1.03 | locus YPL078C, strain atp4, hits give low values 0.963 | locus YPL106C, strain sse1, hits give low values 1.02 | locus YPL240C, strain hsp82, hits give low values 1.02

C=CC(C)(C)c1c2c(c(O)c3c(=O)c4ccc(O)c(O)c4oc13)C=CC(C)(C)O2
inactive: locus YBR021W, strain FUR4, hits give low values 0.893 | locus YBR229C, strain ROT2, hits give low values 1 | locus YCL029C, strain bik1, hits give low values 0.992 | locus YDL101C, strain DUN1, hits give low values 0.929 | locus YDL185W, strain tfp1, hits give low values 0.996 | locus YDR101C, strain arx1, hits give low values 0.973 | locus YDR502C, strain sam2, hits give low values 0.948 | locus YER110C, hits give low values 1 | locus YGL078C, strain dbp3, hits give low values 0.975 | locus YGR252W, strain gcn5, hits give low values 0.823 | locus YHR079C, strain IRE1 (second series), hits give low values 1 | locus YHR094C, strain hxt1, hits give low values 1.01 | locus YIL125W, strain kgd1, hits give low values 0.984 | locus YIR030C, strain dcg1, hits give low values 1 | locus YJL134W, strain LCB3, hits give low values 0.987 | locus YJL168C, strain set2, hits give low values 0.99 | locus YKL009W, strain mrt4, hits give low values 0.938 | locus YKL068W, hits give low values 0.996 | locus YKL085W, strain MDH1 (second series), hits give low values 0.978 | locus YKL085W, strain MDH1, hits give low values 0.978 | locus YLR102C, strain apc9, hits give low values 1.01 | locus YML032C, strain rad52, hits give low values 0.954 | locus YML124C, strain tub3, hits give low values 1.02 | locus YMR078C, strain ctf18, hits give low values 0.984 | locus YMR263W, strain SAP30, hits give low values 0.92 | locus YNL250W, strain rad50, hits give low values 1.03 | locus YNL271C, strain bni1, hits give low values 0.992 | locus YNL298W, strain CLA4, hits give low values 1 | locus YNR052C, strain pop2, hits give low values 0.93 | locus YOL012C, strain htz1 0.242 | locus YOL147C, strain pex11, hits give low values 0.943 | locus YOR136W, strain idh2, hits give low values 0.97 | locus YOR144C, strain elg1, hits give low values 0.983 | locus YOR316C, strain cot1, hits give low values 0.986 | locus YPL241C, strain CIN2, hits give low values 0.952 | locus YPR119W, strain clb2, hits give low values 1.01 | locus YPR141C, strain kar3, hits give low values 1
active: locus YDL035C, strain GPR1, hits give low values 0.601 | locus YDL074C, strain BRE1, hits give low values 0.615 | locus YDL192W, strain arf1, hits give low values 0.829 | locus YDR150W, strain NUM1, hits give low values 0.78 | locus YDR162C, strain NBP2, hits give low values 0.444 | locus YDR318W, strain mcm21, hits give low values 0.886 | locus YDR388W, hits give low values 0.918 | locus YER155C, strain BEM2, hits give low values 0.817 | locus YER167W, strain BCK2, hits give low values 0.871 | locus YGL086W, strain mad1, hits give low values 0.794 | locus YGL248W, strain PDE1, hits give low values 0.847 | locus YGR135W, strain pre9, hits give low values 0.891 | locus YHR129C, strain ARP1, hits give low values 0.726 | locus YHR200W, strain rpn10, hits give low values 0.894 | locus YIL066C, strain RNR3, hits give low values 0.413 | locus YIL073C, strain SPO22, hits give low values 0.424 | locus YJL095W, strain BCK1, hits give low values 0.767 | locus YJL187C, strain SWE1 (second series), hits give low values 0.81 | locus YKR001C, strain vps1, hits give low values 0.783 | locus YLR039C, strain RIC1, hits give low values 0.581 | locus YLR058C, strain SHM2, hits give low values 0.867 | locus YLR262C, strain YPT6, hits give low values 0.544 | locus YLR268W, strain sec22, hits give low values 0.812 | locus YLR330W, strain CHS5, hits give low values 0.9 | locus YLR342W, strain FKS1 (second series), hits give low values 0.4 | locus YLR371W, strain rom2, hits give low values 0.799 | locus YLR418C, strain cdc73, hits give low values 0.51 | locus YML016C, strain PPZ1, hits give low values 0.873 | locus YMR223W, strain ubp8, hits give low values 0.891 | locus YMR307W, strain GAS1, hits give low values 0.428 | locus YNL067W, strain RPL9B, hits give low values 0.843 | locus YNL233W, strain BNI4, hits give low values 0.582 | locus YNL307C, strain MCK1, hits give low values 0.799 | locus YOL006C, strain TOP1, hits give low values 0.275 | locus YOR061W, strain CKA2, hits give low values 0.78 | locus YOR069W, strain VPS5, hits give low values 0.873 | locus YOR184W, strain ser1, hits give low values 0.76 | locus YPL055C, strain LGE1, hits give low values 0.451 | locus YPR163C, strain tif3, hits give low values 0.796 | locus YPR167C, strain met16, hits give low values 0.916 | strain wtn01, hits give low values 0.839
